Mtb MbtI inh = blocks the Mycobacterium tuberculosis siderophore enzyme MbtI | P9WFX0 | purified MbtI enzyme, fluorescence intensity read-out | inhibition, % (test concentration not listed) | 0.89% of 100,000 active; in the data active = inhibition mostly above about 56%, no sharp cut-off; inactive = mostly below about 77%
AID504770 = growth inhibitors of E. coli YBA685 in a screen for V. cholerae RctB (chromosome II replication) inhibitors; E. coli YBA685 rctB-dependent plasmid, OD600 growth, 3 h; hits give low values; z-score (concentration not given with the values); 0.27% of 130,000 active; in the data active = z-score below about -2, passing the limit was not always enough
Polio RdRp inh = inhibitors of poliovirus RNA polymerase binding and polymerization | poliovirus polymerase elongation, fluorescence polarization; hits give low values | % elongation, % (compound at 16.7 µg/mL) | 0.66% of 150,000 active; in the data active = % elongation below about 90%
Target sequence (P03300 1749-2209 limits assumed): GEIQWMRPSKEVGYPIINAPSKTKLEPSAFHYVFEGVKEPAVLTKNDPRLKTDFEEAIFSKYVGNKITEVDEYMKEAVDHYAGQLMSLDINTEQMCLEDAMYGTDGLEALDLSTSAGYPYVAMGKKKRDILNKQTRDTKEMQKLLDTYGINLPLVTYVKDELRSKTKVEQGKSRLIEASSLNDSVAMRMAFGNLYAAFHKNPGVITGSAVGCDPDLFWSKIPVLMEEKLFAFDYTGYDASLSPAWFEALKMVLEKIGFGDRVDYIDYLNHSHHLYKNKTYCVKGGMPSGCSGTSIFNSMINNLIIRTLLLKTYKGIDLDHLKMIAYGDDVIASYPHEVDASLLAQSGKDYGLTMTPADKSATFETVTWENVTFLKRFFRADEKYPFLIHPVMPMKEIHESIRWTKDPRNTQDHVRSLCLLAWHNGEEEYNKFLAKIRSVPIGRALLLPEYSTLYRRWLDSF
Mtb MenB inh = inhibitors of Mycobacterium tuberculosis MenB enzyme | MenB enzyme assay, absorbance read-out | inhibition, % (concentration not given with the values) | AID 540299 | P9WNP5 | 0.43% of 100,000 active; in the data active = inhibition above about 21%, passing the limit was not always enough
Hits are given with their value; – = inactive; · = no result shown; ! = a repeat was not active. Compounds with a hit are over-represented: about 1.4% of the library has one in this group of screens.

SMILES	Mtb MbtI inh	AID504770	Polio RdRp inh	Mtb MenB inh
NS(=O)(=O)c1ccc(NC(=O)CS)cc1	76	–	–	–
Cc1[nH]n(-c2nc3ccccc3s2)c(=O)c1C	–	–	–	–
CC(NC(=O)CCCc1cccs1)c1ccc(S(N)(=O)=O)cc1 (configuration not stated)	–	–	–	–
CCOC(=O)C1CCN(C(=S)c2ccccc2)CC1	59	–	–	–
CCCN1CCN(CCCNC(=O)c2cc3c(Cl)nc4ccccc4c3s2)CC1	·	·	67.0	·
O=C1NC(=O)C(=Cc2ccc(N3CCCC3)o2)C(=O)N1	–	–	–	–
CC(C)(C)NC(=O)Cn1c(=O)oc2ccccc21	–	–	–	–
Cc1ccc(/C=C2\CCCc3ccccc3C2=O)o1	–	–	–	–
O=C(Cn1cnc2c(nc3n2CCCCC3)c1=O)NC1CCCCCC1	–	-2.1	–	–
N#C/C(=C\c1ccccc1)C(=O)C1CC1	–	–	–	–
CCCCOC(=O)Sc1nc2ccccc2o1	91.2	–	–	–
CC(C)(C)C1=Nn2c(nnc2-c2ccccc2)SC1	64.5	–	–	–
COCCNC(=O)c1cc(-c2cccnc2)nc2ccc(S(=O)(=O)N3CCCCCC3)cc12	–	–	–	–
CC(C)(C)CC(=O)NN1C(=O)c2cccc3cccc(c23)C1=O	–	–	–	–
CN(C)CCCN1C(=O)C(=O)/C(=C(/O)c2ccc(S(=O)(=O)N(C)C)cc2)C1c1ccccc1 (configuration not stated)	–	–	–	–
Cc1cc(C)cc(N=Cc2ccc(C#N)cc2)c1	·	–	–	–
COc1ccc(Cn2c(=O)[nH]c3cc(C(=O)N4CCN(c5cccc(Cl)c5)CC4)ccc3c2=O)cc1	·	·	–	·
CCOc1ccc(NC2=CC(=O)CCC2)cc1	–	–	–	–
CC(C)(C)c1nn(-c2ccccc2)c2[nH]c(=O)c(CNc3ccc4c(c3)OCO4)cc12	–	–	–	–
Clc1ccc(CNc2nc3ccccc3[nH]2)cc1Cl	–	-2.8	–	–
CCOC(=O)c1ccc(C(=S)N2CCCC2)cc1	77	–	69	–
Cc1cccc(-n2c(-c3ccco3)nc3ccccc3c2=O)c1	59	–	–	–
Cc1nc(CSc2nncs2)cs1	80.0	–	83.0	–
S=c1nc(-c2cccs2)[nH][nH]1	–	–	69.0	–
O/N=C1/C2C3CC4C2/C(=N/O)C2C1C3C42 (configuration not stated)	–	–	–	–
SMILES	Mtb MbtI inh	AID504770	Polio RdRp inh	Mtb MenB inh
COc1ccc(CNC(=O)c2oc3ccc4nc(N(C)C)sc4c3c2C)cc1	–	–	–	–
O=C(Cn1nc(Cc2ccncc2)c2ccccc2c1=O)N1CCCC1	–	–	–	–
Cc1ccc(S(=O)(=O)N2CCN(Cn3nc(Nc4ccccc4F)sc3=S)CC2)cc1	94.5	–	–	–
COC(=O)c1cn(CCC#N)nc1-c1cccs1	–	–	–	–
Brc1ccc(CNc2ccc3cn[nH]c3c2)s1	–	–	58.0	–
Cc1cc(C)cc(NC(=O)Cn2c(=O)oc3cc(S(=O)(=O)N4CCCCCC4)ccc32)c1	–	–	–	–
CCn1c(COc2cccc(C)c2)nnc1SCC(=O)NC(C)(C)C	–	–	–	41.0
CCN(CC)Cn1c(=S)sc2ccccc21	87	–	–	–
O=C(O)C1CCN(c2nccs2)CC1	–	–	–	–
COC(=O)C1=C(C)NC(C)=C(C(=O)OC)C1c1ccccc1[N+](=O)[O-]	79.2!	–	–	–
COCCCNC(=O)c1cc(-c2cccnc2)nc2ccc(S(=O)(=O)N3CCC(C)CC3)cc12	·	·	47	·
O=C(CN1CCN(c2cccc(Cl)c2)CC1)NCCc1ccccc1	–	–	–	–
COc1ccc(CCN(C)c2nc(N)c3c(N)nc(SCC(=O)O)cc3c2C#N)cc1OC	–	–	72	–
CCN(CC)C(=O)CN1C(=O)COCC1=O	–	–	–	26
c1ccc(OCc2nnc3n2N=C(c2ccccc2)CS3)cc1	84	–	–	–
O=C(C1=Cc2sc3c(c2CS1)CCCC3)N1CCC2(CC1)OCCO2	95.1	–	–	–
COc1nc(N2CCCC2)[nH]c(=O)n1	–	–	·	·
OCCP(c1ccccc1)c1ccccc1	–	–	–	61.2
CC(C(=O)NC1CCCC1)n1cc(Br)ccc1=O (configuration not stated)	–	–	–	–
Cc1ccc(C(=O)Nc2nonc2NC(=O)c2ccc(C)cc2)cc1	–	–	–	–
NC(=O)C1CCN(CC(O)Cc2ccc3c(c2)OCO3)CC1 (configuration not stated)	·	–	·	·
CCCCn1c(=S)[nH]c2ccccc21	–	–	–	–
CC(=O)Nc1nc(-c2ccccc2)[n+](-c2ccccc2)s1	·	–	·	·
CCOc1ccc(-c2cnc(N)s2)cc1	·	–	62	–
Cc1ccc(/C=C2/CC(C)C/C(=C\c3ccc(C)o3)C2=O)o1 (configuration not stated)	92.2	–	–	–
SMILES	Mtb MbtI inh	AID504770	Polio RdRp inh	Mtb MenB inh
CCN(CC)Cn1c(=O)sc2ccccc21	–	–	–	–
CN(C)Cc1c(O)ccc2c1O/C(=C\c1ccccc1)C2=O	–	–	–	–
Cc1cccc(C(=O)Nc2nccs2)c1	·	-3.1	·	·
CCN(CC)S(=O)(=O)c1ccc2[nH]c(=O)cc(C(=O)O)c2c1	–	–	–	–
Cc1ccc2[nH]c(=S)oc2c1	61.3	–	–	–
Cc1nnc(SCc2cccc(C(=O)c3ccccc3)c2)[nH]c1=O	54.7	–	–	–
C[C@@H](N)[C@H](O)c1ccccc1	–	·	–	–
O=c1cc(-c2ccccc2)oc2cc(Cl)ccc12	·	–	·	·
NC(=O)c1sc(=S)n(-c2ccccc2)c1N	·	–	–	–
CN(C)S(=O)(=O)N=C1C=CC(=NS(=O)(=O)N(C)C)C=C1	–	–	88	–
O=C(CN1C(=O)CSC1=O)Nc1nccs1	–	–	–	–
N#Cc1cccc(NC(=O)C23CC4CC(CC(Cl)(C4)C2)C3)c1	–	–	–	·
COc1ccc(C(=O)Nc2nccs2)c(F)c1	–	-3	–	–
[O-][n+]1onc(-c2ccccc2)c1-c1ccccc1	–	–	–	–
CCOC(=O)c1ccc(N=C=S)cc1	–	-2.2	–	–
COc1ccc(-c2nn[nH]n2)cc1	–	–	–	38.5
CC(c1ccccc1)n1c(=S)[nH]c2ccccc21 (configuration not stated)	89.1	–	–	–
CCN(c1ccccc1)S(=O)(=O)c1ccc2c(c1)N(C(C)=O)CC(C)O2 (configuration not stated)	–	–	–	–

Screening results from PubChem.
